Results: PubChem BioAssay AID1240 (Sanford-Burnham Center for Chemical Genomics, 2008)
In all, about 50,000 compounds went through this assay and about 800 (1.6%) showed an effect of 50% or more. The sample holds strong results, similar compounds and a random draw of the others, so the mix is not that of the screen.

Molecular target: Bcl-2-like protein 10 (Homo sapiens) (UniProt Q9HD36)
Assay: TR3 peptide-Bcl-B binding displacers, biochemical primary FP assay, phenotype converters (AID 1240);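 also: 0% = Bcl-B with tracer peptide and DMSO and 100% = tracer peptide lacking Bcl-B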
Settings: GST-Bcl-B / FITC-TR3 peptide fluorescence polarization; stronger effect = higher value; compound at 3.75 mg/L

Sequence of Bcl-2-like protein 10 (Homo sapiens) (Q9HD36 whole entry, looked up): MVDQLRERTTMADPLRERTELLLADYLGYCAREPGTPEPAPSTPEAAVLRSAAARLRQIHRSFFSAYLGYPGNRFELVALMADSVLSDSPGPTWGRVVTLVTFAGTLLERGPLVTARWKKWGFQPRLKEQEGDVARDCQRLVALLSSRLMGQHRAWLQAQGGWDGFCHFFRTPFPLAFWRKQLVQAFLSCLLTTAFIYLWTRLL

SMILES | displacement [%]
CCC1=NN2C(=N)/C(=C/c3ccc(-c4ccc(F)cc4)o3)C(=O)N=C2S1 | 69.2
COc1ccc(N2C(=O)NC(=O)/C(=C\c3ccc(C)cc3)C2=O)cc1 | -6
C=CCn1c(Cc2ccccc2)n[nH]c1=S | -5.1
CCN1C(=O)/C(=C\c2cccc(OCc3cccc4ccccc34)c2)SC1=S | 4.6
COc1ccc2c(Cl)c(C(=O)N/N=C/c3ccccn3)sc2c1 | 7.8
O=C(Nc1ccc2c(c1)OCO2)C(=O)Nc1ccc2c(c1)OCO2 | 21.3
CC(C)(C)c1cc(/C=N/Nc2nnc3c(n2)[nH]c2ccccc23)cc(C(C)(C)C)c1O | 4.8
C=CCN1C(=O)/C(=C\c2ccccc2)C(C(=O)OC)=C1C | -2.2
CCC(=O)Oc1cc2oc(=O)c(CC)c(C)c2cc1CC | 10.1
COc1ccccc1N1C(=O)c2cccc3c(N4CCCC4)ccc(c23)C1=O | 102
Cc1cc(/C=C2/SC(=S)NC2=O)c(-c2ccccc2)n1-c1ccccc1 | 0.7
COc1ccc(-c2ccc(/C=C/C(=O)c3ccc(Cl)cc3)o2)cc1 | -16.7
Cc1cc(OCCN2CCCC2)ccc1Cl | -2.8
COc1ccccc1OCCOc1ccc(/C=C2/C(=O)NC(=O)N(c3ccccc3C)C2=O)cc1OC | 76.2
O=C(CSc1nc2sc3c(c2c(=O)[nH]1)CCCC3)NCc1ccccn1 | -0.6
O=C(CCN1C(=O)/C(=C\c2cccs2)SC1=S)Nc1nccs1 | 120
COc1cc(NC(=O)CCCOc2ccc(Cl)cc2Cl)c(OC)cc1Cl | 0.2
Cc1cc(C)nc(SCC(=O)Nc2ccc(C)c(NC(=O)CSc3nc(C)cc(C)n3)c2)n1 | 23.5
COc1ccc(-c2csc(/C(C#N)=C\c3ccc(C)s3)n2)cc1 | 115
Cc1ccc(-c2nc3cc(Cl)ccc3o2)cc1NC(=O)/C=C/c1cccc([N+](=O)[O-])c1 | -18.8
O=C(Nc1ccc(Cc2ccncc2)cc1)c1ccc(Br)o1 | 13.1
CCOC(=O)CONC(=NCc1ccccc1)c1nonc1N | 3.6
COC(=O)c1ccc(C(=O)OC)c(NC(=O)/C=C/c2ccco2)c1 | 63.5
O=C(Cn1cc(/C=C2\SC(=S)NC2=O)c2ccccc21)Nc1ccccc1 | -11.9
Cc1cc(NC(=O)CCN2C(=O)/C(=C/c3ccc(F)cc3)SC2=S)no1 | 19
COc1ccc(C2=C/C(=C/c3cccs3)C(=O)O2)cc1 | 7.8

SMILES | displacement [%]
CCOc1ccc(NC(=O)c2c(N)sc(-c3ccccc3)c2C)cc1 | -0.3
CCN(CC)c1ccc(NC(=O)c2ccc3ccccc3n2)cc1 | 1.3
Cc1cccc(N2C(=O)c3cccc4c(N5CCCCC5)ccc(c34)C2=O)c1 | 15.5
COC(=O)C1=C(C)N(Cc2ccccc2)C(=O)/C1=C\c1cccc([N+](=O)[O-])c1 | 2.4
O=C1NN(c2ccccc2)C(=O)/C1=C\C=C\c1ccccc1 | 30.9
CC(C)(C)c1cc(C(=O)N/N=C/C=C/c2ccccc2)n[nH]1 | -9.5
COc1ccc(C(=O)CSc2nc3c(c(-c4ccc(C)o4)c2C#N)CCCC3)cc1 | 7.6
O=CN1N=C(c2ccccc2)CC1(O)C(F)(F)F (stereo unspecified) | 13.4
Cc1ccc(N2C(=O)c3ccc(C(=O)Nc4cccc(C)c4C)cc3C2=O)c(C)c1 | 6.6
CCOP(=O)(OCC)/C(=C(\NC(=O)c1ccccc1)C(=O)Nc1ccccc1C(F)(F)F)c1ccccc1 | 12.2
C(=C\c1ccco1)/C=N/Nc1nnc2c(n1)[nH]c1ccccc12 | -1.8
O=C(Nc1nc(-c2ccc(F)cc2)cs1)c1ccc(S(=O)(=O)N2CCCCCC2)cc1 | 129
CCC(C)NC(=O)CN(c1ccccc1)S(=O)(=O)c1ccccc1[N+](=O)[O-] (stereo unspecified) | -8
CN1C(N)=NC(=O)C12COC(c1cccnc1)OC2 (stereo unspecified) | 7.8
CCC(C(=O)Nc1cc(C(=O)OC)ccc1C(=O)OC)c1ccccc1 (stereo unspecified) | 5
COc1nccnc1NS(=O)(=O)c1ccc(NC(=S)NC(=O)c2ccc(F)c(F)c2)cc1 | 6.6
O=C(NCC1CCCO1)/C(=C/c1ccc(-c2ccccc2Cl)o1)NC(=O)c1ccccc1 (stereo unspecified) | 19.7
Cc1c(OCc2ccc(C(=O)O)cc2)ccc2c3c(c(=O)oc12)CCC3 | 8.3
O=C(Nc1c(C(=O)N2CCOCC2)cnn1-c1ccccc1)c1cccs1 | 12.5
O=c1c2c(nc3cc(-c4ccc(I)cc4)[nH]n13)CCS2 | 97.5
CN1C(=O)NC(=O)/C(=C/c2ccc(-c3ccc([N+](=O)[O-])cc3Cl)o2)C1=O | 93.6
CC(C)(C)NC(=O)c1ccccc1N(Cc1ccccc1)S(=O)(=O)c1ccccc1 | -1.7
N#C/C(=C/C=C/c1ccco1)C(=O)Nc1cccc(Br)c1 | 59.3
O=C(CSc1ccccn1)Nc1ccc2c(c1)C(=O)c1ccccc1C2=O | 54.6
Cc1ccc(/C=C/C(=O)N2CCN(c3ccccc3)CC2)o1 | 3.6
